Measured values taken from PMC11442847.

Tests used:
Assay in all cases: cross-linking mass spectrometry
Details in all cases: DSSO, not determined
[1] = molecular target: ATP1B3 (UniProt P54709)
[2] = molecular target: DIP2B (UniProt Q9P265)
[3] = molecular target: INPP5F (UniProt Q9Y2H2)
[4] = molecular target: ITPR2 (UniProt Q14571)
[5] = molecular target: NMI (UniProt Q13287)
[6] = molecular target: S100A6 (UniProt P06703)
[7] = molecular target: SLC44A1 (UniProt Q8WWI5)
[8] = molecular target: WAC (UniProt Q9BTA9)

UniProt Q8WWI5, sequence (Q8WWI5 whole entry): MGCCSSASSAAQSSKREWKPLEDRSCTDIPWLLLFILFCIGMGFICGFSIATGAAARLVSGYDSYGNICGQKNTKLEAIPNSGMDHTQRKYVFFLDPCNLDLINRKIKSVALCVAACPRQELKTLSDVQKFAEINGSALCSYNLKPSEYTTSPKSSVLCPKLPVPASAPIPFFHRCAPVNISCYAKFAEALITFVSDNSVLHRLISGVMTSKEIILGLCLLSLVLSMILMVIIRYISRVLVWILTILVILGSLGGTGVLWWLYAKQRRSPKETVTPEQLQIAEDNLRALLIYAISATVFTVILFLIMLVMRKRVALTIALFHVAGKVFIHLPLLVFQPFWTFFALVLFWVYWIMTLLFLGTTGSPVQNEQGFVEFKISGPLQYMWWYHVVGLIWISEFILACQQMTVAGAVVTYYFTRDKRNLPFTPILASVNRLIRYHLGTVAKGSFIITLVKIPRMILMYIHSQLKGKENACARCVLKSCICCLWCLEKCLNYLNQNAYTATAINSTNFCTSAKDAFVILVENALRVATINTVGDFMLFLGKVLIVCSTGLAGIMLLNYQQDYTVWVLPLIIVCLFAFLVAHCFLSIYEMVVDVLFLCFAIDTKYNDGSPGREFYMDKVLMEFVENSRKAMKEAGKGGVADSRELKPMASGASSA
UniProt Q14571, sequence (Q14571 whole entry): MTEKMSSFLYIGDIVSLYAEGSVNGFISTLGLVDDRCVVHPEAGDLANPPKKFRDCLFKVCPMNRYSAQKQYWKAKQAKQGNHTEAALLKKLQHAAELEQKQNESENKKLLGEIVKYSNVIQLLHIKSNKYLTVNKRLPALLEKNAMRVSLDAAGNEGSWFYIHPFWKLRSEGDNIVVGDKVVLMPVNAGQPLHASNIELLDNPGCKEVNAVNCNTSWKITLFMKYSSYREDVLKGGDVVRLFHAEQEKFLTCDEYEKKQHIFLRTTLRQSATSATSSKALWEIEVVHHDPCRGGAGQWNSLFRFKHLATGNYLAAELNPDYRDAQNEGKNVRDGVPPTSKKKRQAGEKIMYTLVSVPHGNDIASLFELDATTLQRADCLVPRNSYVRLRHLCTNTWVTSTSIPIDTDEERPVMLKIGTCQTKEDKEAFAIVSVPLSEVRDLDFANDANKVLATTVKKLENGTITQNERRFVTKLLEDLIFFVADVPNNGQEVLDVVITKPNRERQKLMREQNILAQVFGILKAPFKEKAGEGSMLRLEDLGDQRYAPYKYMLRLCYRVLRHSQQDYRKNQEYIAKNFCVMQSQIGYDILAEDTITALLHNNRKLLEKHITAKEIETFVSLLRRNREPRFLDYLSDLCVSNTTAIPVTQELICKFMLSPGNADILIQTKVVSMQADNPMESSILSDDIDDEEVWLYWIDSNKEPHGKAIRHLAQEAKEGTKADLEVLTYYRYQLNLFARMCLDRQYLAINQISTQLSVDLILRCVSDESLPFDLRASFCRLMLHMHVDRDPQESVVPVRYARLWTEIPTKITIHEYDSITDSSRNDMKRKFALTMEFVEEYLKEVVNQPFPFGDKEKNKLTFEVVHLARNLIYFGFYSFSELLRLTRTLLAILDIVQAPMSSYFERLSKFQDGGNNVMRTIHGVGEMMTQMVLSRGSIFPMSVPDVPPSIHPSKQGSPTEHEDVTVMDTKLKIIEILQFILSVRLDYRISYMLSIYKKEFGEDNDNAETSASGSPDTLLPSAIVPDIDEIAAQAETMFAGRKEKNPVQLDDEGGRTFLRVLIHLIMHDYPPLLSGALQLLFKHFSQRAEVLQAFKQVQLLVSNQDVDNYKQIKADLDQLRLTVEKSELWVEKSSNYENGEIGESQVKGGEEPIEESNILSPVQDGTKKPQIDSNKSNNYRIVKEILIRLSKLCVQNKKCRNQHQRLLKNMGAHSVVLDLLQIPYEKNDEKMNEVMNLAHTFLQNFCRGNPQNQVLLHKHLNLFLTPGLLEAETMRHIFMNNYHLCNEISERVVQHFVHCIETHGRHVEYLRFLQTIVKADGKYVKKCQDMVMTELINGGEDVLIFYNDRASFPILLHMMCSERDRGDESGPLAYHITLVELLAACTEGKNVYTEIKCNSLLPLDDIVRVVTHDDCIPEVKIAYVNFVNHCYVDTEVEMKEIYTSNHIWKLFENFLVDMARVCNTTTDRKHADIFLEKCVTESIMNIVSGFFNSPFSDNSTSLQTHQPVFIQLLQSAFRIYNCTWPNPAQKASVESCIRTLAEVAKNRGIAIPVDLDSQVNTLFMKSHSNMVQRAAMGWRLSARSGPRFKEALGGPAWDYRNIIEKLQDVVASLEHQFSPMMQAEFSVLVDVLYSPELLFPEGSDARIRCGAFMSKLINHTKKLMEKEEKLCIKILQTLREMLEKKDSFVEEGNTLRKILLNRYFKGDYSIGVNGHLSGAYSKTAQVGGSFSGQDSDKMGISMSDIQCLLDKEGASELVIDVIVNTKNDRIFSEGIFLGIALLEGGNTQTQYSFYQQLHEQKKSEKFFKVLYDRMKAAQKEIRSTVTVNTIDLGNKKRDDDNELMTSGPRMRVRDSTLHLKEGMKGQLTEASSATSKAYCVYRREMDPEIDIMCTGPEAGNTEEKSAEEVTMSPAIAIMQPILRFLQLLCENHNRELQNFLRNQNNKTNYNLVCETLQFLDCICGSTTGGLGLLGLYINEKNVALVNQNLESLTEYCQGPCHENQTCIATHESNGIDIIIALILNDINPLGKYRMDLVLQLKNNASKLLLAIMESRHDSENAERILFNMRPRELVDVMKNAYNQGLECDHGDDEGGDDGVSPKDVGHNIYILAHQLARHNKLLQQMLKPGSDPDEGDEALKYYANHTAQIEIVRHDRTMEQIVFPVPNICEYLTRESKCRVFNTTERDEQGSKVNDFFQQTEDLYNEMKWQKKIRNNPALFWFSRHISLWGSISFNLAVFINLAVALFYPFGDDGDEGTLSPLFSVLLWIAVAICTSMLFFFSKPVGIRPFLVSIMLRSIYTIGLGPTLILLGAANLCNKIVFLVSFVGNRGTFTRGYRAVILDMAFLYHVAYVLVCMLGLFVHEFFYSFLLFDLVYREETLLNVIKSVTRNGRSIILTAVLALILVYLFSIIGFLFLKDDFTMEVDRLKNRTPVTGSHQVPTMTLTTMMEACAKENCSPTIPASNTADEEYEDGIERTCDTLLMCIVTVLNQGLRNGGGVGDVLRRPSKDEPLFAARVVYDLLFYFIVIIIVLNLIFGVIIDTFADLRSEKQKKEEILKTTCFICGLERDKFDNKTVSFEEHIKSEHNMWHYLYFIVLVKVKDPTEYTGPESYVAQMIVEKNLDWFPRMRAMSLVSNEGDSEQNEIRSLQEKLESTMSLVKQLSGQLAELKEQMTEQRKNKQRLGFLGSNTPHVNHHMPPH
UniProt Q9Y2H2, sequence (Q9Y2H2 whole entry): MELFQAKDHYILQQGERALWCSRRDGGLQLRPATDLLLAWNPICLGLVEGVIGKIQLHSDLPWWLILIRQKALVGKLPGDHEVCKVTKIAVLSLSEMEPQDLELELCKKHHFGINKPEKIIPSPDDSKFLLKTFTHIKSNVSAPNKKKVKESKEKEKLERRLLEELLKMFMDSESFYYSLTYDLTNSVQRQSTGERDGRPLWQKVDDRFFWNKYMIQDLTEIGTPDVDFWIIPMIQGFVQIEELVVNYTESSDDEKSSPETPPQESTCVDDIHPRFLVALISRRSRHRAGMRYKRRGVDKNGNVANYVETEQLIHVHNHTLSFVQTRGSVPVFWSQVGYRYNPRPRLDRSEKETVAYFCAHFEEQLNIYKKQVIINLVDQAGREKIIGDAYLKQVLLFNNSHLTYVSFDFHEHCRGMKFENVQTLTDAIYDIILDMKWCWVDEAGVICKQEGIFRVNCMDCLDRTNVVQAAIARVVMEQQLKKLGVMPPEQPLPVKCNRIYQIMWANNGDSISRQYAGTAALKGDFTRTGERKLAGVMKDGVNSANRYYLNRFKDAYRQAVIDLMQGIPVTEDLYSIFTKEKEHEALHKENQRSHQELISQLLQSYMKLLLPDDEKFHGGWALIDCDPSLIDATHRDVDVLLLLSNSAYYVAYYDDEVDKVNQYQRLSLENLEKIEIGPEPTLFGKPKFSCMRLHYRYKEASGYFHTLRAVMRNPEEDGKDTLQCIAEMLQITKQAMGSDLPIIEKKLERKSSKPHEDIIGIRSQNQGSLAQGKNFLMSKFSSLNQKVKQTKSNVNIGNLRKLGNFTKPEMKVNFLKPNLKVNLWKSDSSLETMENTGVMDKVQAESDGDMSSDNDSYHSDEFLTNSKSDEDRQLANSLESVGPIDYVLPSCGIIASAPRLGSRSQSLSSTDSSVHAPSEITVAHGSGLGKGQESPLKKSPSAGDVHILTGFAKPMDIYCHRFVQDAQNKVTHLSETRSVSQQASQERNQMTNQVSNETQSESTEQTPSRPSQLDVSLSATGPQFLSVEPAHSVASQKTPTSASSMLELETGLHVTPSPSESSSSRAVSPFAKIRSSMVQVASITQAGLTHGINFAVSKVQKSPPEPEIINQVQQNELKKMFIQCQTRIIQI
RNASEH1, sequence (O60930 whole entry): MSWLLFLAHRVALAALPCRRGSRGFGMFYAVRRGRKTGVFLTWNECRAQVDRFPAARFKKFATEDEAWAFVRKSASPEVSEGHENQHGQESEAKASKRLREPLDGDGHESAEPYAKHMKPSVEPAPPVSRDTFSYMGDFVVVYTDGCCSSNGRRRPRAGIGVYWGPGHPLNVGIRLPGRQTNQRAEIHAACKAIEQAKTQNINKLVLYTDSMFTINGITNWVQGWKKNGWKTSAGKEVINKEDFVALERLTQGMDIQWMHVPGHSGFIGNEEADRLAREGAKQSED
UniProt Q13287, sequence (Q13287 whole entry): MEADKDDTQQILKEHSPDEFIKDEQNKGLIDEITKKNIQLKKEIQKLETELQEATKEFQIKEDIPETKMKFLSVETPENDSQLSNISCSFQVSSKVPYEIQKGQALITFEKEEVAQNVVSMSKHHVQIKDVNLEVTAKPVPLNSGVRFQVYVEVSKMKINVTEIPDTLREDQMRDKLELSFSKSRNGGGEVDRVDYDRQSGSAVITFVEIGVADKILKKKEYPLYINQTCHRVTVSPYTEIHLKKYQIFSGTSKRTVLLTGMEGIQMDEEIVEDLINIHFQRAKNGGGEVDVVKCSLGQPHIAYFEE

In the case of PLS3, P13797, the cross-linked residues [1] is reported as “K42 - K182”.

With PLK3, Q9H4B4 the cross-linked residues [2] was “K217 - K118”.

With B2M, P61769 the cross-linked residues [3] was “K39 - K352”.

For OAS2, P29728, the cross-linked residues [4] was “K388 - K954”.

For RNASEH1, O60930, the cross-linked residues [5] was “K236 - K156”.

With TPD52L2, O43399 the cross-linked residues [6] was “K175 - K47”.

With KNTC1, P50748 the cross-linked residues [7] was “K859 - K145”.

CENPN, Q96H22 was tested, and the cross-linked residues [8] was “K245 - K175”.
